Source: PubChem BioAssay (NCI)
About 83,000 compounds went through this panel and 20% of them were active in at least one assay; those are over-represented in the sample as a whole.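 Method: cells in 96-well plates; compound added at one concentration; 48 h incubation; percent growth measured; values under 10 scored active.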 Calls of active or inactive are those of the source.

tested on: RXF 393 renal; experiment: NCI-60 one-dose screen, 48 h (100 = growth as untreated, 0 = no growth, -100 = all killed); settings: 10 µM unless noted

| SMILES | growth |
| --- | --- |
| CCN(CC)c1ccc(/C=C2\Oc3ccc(O)c(I)c3C2=O)cc1 | 63% (inactive) |
| CC1(c2ccc(Cl)cc2)OC(=O)CC(=O)O1 | 113% (inactive) |
| Cc1csc(NC(c2ccccc2)c2c(C)nc3ccccn23)n1 (stereo not drawn) | 122% (inactive) |
| COc1cc(-c2nc(N=Nc3c(O)[nH]c4ccc(Br)cc34)[nH]c(=O)c2C#N)cc(OC)c1OC | 102% (inactive) |
| O=C1/C(=C/c2ccc(Cl)cc2)CN(C(=O)CCN2CCC(=NO)CC2)C/C1=C\c1ccc(Cl)cc1 | -91.3% (active) |
| Cc1ccc(-c2cc3nc(C(Cl)Cl)nc(-c4ccccc4C)n3n2)cc1 | 22.8% (inactive) |
| Nc1cccc(-c2nc3sccn3c2-c2ccnc(NCCNS(=O)(=O)c3ccc(C(F)(F)F)cc3)n2)c1 | 48.7% (inactive) |
| FC(F)(F)c1cccc(-c2cn3c(ccc4ccccc43)n2)c1 | 115% (inactive) |
| CCCCCCN1CSC(=S)N(CCCCCC)C1 | 106% (inactive) |
| Oc1ccc2cc(Br)ccc2c1-c1c(O)ccc2cc(Br)ccc12 | 59.8% (inactive) |
| C=C(C)[C@@H]1C[C@H](O)Cc2cc(F)ccc2N1 | 100% (inactive) |
| NC1=NC(SCc2ccccc2CCl)c2ncn(Cc3ccccc3CCl)c2N1 (stereo not drawn) | -4.55% (active) |
| COc1ccc(C(=O)c2cc(OC)c(OC)c(OC)c2OC)cc1O | 40% (inactive) |
| CNc1ccc(Br)c2c1C(=O)c1ccccc1C2=O | 122% (inactive) |
| Cc1cc(N/N=C/c2nc(-c3ccccc3)oc2C)c2cc(Br)ccc2n1 | 102% (inactive) |
| CC(C)(C)n1cc(-c2ccnc(NCCCNS(=O)(=O)c3ccccc3)c2)c(-c2cccc(O)c2)n1 | 52.8% (inactive) |
| O=C1Nc2ccc(Cl)cc2C12Nc1cc(Cl)ccc1S2 (stereo not drawn) | -8.23% (active) |
| O=C1/C(=C/c2ccccc2)CN(C(=O)CCN2CCC(=NO)CC2)C/C1=C\c1ccccc1 | -71% (active) |
| O=[N+]([O-])c1cccc(-c2nc3sccn3c2-c2ccnc(NCCCNS(=O)(=O)c3ccc(Cl)cc3)n2)c1 | 77.9% (inactive) |
| Cc1ccc(S(=O)(=O)Nc2c(Br)cc(Br)cc2C(N)=O)cc1 | 93.1% (inactive) |

| SMILES | growth |
| --- | --- |
| CN(C[C@H]1Cc2c(cccc2N2CCN(Cc3ccccn3)CC2)CN1)[C@H]1CCCc2cccnc21 | 77.9% (inactive) |
| CC(C)(C)OC(=O)NC(CSCc1ccccc1)C(=O)ON1C(=O)CCC1=O (stereo not drawn) | 124% (inactive) |
| COc1ccc(-c2ccc(-c3ccc(C(=N)N)s3)s2)cc1Cl | -87.5% (active) |
| O=[N+]([O-])c1ccc(C(c2ccccc2)c2ccccc2)cc1 | 100% (inactive) |
| CCN(CC)c1ccc2[nH]c3c(C(N)=O)cc(=O)c(=O)c=3oc2c1 | -24.5% (active) |
| CCNc1nc(S(=O)(=O)CC)nc2ccccc12 | 107% (inactive) |
| CCC(=O)Oc1ccc(/C(=C(/C)Cc2cccc(OC)c2)c2ccc(OCCN(C)C)cc2)cc1 | 88.6% (inactive) |
| Nc1nc(-c2ccccc2)c(CCCOc2ccc(NC(=O)CBr)cc2)c(=O)[nH]1 | 106% (inactive) |
| CN(C)CCOC(=O)Nc1ccccc1Cl | 120% (inactive) |
| c1ccc(-c2nnc(-c3ccccn3)s2)nc1 | 109% (inactive) |
| COc1ccc(-c2nc(N3CCCC3=O)sc2Br)cc1OC | 89.9% (inactive) |
| C=C1CCC2C3(C)COC(c4c(OC)cccc4OC)OC3CCC2(C)C1C/C=C1/C(=O)OCC1O (stereo not drawn) | -28.7% (active) |
| c1cc2[nH]ncc2cc1-c1nc2ccc3[nH]ncc3c2c2c1CCC2 | 19.5% (inactive) |
| COc1ccc2c(c1)[nH]c(=O)c1c3cc(OC)ccc3cn21 | -39.9% (active) |
| NC(N)=Nc1nc2ccccc2o1 | 114% (inactive) |
| Nc1ccc(C(=O)CSc2nc3ccccc3[nH]2)cc1 | 110% (inactive) |
| CC(C)(C)n1cc(-c2ccnc(NCCCNS(=O)(=O)c3ccc(F)cc3)c2)c(-c2cccc(O)c2)n1 | 38.7% (inactive) |
| COc1ccccc1CNCCCN1C(=O)c2ccc3c4c(ccc(c24)C1=O)C(=O)N(CCCNCCCCNCCCN)C3=O | -66.8% (active) |
| O=C(CCl)N(C1CCCCC1)C1CCCCC1 | 107% (inactive) |

tested on: SF-268 CNS; experiment: as above; settings: 10 µM unless noted

| SMILES | growth |
| --- | --- |
| CCN(CC)c1ccc(/C=C2\Oc3ccc(O)c(I)c3C2=O)cc1 | 71.4% (inactive) |
| CC1(c2ccc(Cl)cc2)OC(=O)CC(=O)O1 | 100% (inactive) |
| Cc1csc(NC(c2ccccc2)c2c(C)nc3ccccn23)n1 (stereo not drawn) | 103% (inactive) |
| COc1cc(-c2nc(N=Nc3c(O)[nH]c4ccc(Br)cc34)[nH]c(=O)c2C#N)cc(OC)c1OC | 101% (inactive) |
| O=C1/C(=C/c2ccc(Cl)cc2)CN(C(=O)CCN2CCC(=NO)CC2)C/C1=C\c1ccc(Cl)cc1 | -60.1% (active) |
| Cc1ccc(-c2cc3nc(C(Cl)Cl)nc(-c4ccccc4C)n3n2)cc1 | 92.6% (inactive) |
| Nc1cccc(-c2nc3sccn3c2-c2ccnc(NCCNS(=O)(=O)c3ccc(C(F)(F)F)cc3)n2)c1 | 35.5% (inactive) |
| FC(F)(F)c1cccc(-c2cn3c(ccc4ccccc43)n2)c1 | 98.7% (inactive) |
| CCCCCCN1CSC(=S)N(CCCCCC)C1 | 104% (inactive) |
| Oc1ccc2cc(Br)ccc2c1-c1c(O)ccc2cc(Br)ccc12 | 53.8% (inactive) |
| C=C(C)[C@@H]1C[C@H](O)Cc2cc(F)ccc2N1 | 113% (inactive) |
| NC1=NC(SCc2ccccc2CCl)c2ncn(Cc3ccccc3CCl)c2N1 (stereo not drawn) | 54.9% (inactive) |
| COc1ccc(C(=O)c2cc(OC)c(OC)c(OC)c2OC)cc1O | 38.9% (inactive) |
| CNc1ccc(Br)c2c1C(=O)c1ccccc1C2=O | 115% (inactive) |
| Cc1cc(N/N=C/c2nc(-c3ccccc3)oc2C)c2cc(Br)ccc2n1 | 95% (inactive) |
| CC(C)(C)n1cc(-c2ccnc(NCCCNS(=O)(=O)c3ccccc3)c2)c(-c2cccc(O)c2)n1 | 50.8% (inactive) |
| O=C1Nc2ccc(Cl)cc2C12Nc1cc(Cl)ccc1S2 (stereo not drawn) | 88.3% (inactive) |
| O=C1/C(=C/c2ccccc2)CN(C(=O)CCN2CCC(=NO)CC2)C/C1=C\c1ccccc1 | 7.27% (active) |
| O=[N+]([O-])c1cccc(-c2nc3sccn3c2-c2ccnc(NCCCNS(=O)(=O)c3ccc(Cl)cc3)n2)c1 | 69.7% (inactive) |
| Cc1ccc(S(=O)(=O)Nc2c(Br)cc(Br)cc2C(N)=O)cc1 | 109% (inactive) |

| SMILES | growth |
| --- | --- |
| CN(C[C@H]1Cc2c(cccc2N2CCN(Cc3ccccn3)CC2)CN1)[C@H]1CCCc2cccnc21 | 63.8% (inactive) |
| CC(C)(C)OC(=O)NC(CSCc1ccccc1)C(=O)ON1C(=O)CCC1=O (stereo not drawn) | 102% (inactive) |
| COc1ccc(-c2ccc(-c3ccc(C(=N)N)s3)s2)cc1Cl | 76.8% (inactive) |
| O=[N+]([O-])c1ccc(C(c2ccccc2)c2ccccc2)cc1 | 98.7% (inactive) |
| CCN(CC)c1ccc2[nH]c3c(C(N)=O)cc(=O)c(=O)c=3oc2c1 | 10.5% (inactive) |
| CCNc1nc(S(=O)(=O)CC)nc2ccccc12 | 92.3% (inactive) |
| CCC(=O)Oc1ccc(/C(=C(/C)Cc2cccc(OC)c2)c2ccc(OCCN(C)C)cc2)cc1 | 86.3% (inactive) |
| Nc1nc(-c2ccccc2)c(CCCOc2ccc(NC(=O)CBr)cc2)c(=O)[nH]1 | 91.8% (inactive) |
| CN(C)CCOC(=O)Nc1ccccc1Cl | 112% (inactive) |
| c1ccc(-c2nnc(-c3ccccn3)s2)nc1 | 95.4% (inactive) |
| COc1ccc(-c2nc(N3CCCC3=O)sc2Br)cc1OC | 104% (inactive) |
| C=C1CCC2C3(C)COC(c4c(OC)cccc4OC)OC3CCC2(C)C1C/C=C1/C(=O)OCC1O (stereo not drawn) | 67% (inactive) |
| c1cc2[nH]ncc2cc1-c1nc2ccc3[nH]ncc3c2c2c1CCC2 | 56.2% (inactive) |
| COc1ccc2c(c1)[nH]c(=O)c1c3cc(OC)ccc3cn21 | -3.31% (active) |
| NC(N)=Nc1nc2ccccc2o1 | 88.4% (inactive) |
| Nc1ccc(C(=O)CSc2nc3ccccc3[nH]2)cc1 | 99.4% (inactive) |
| CC(C)(C)n1cc(-c2ccnc(NCCCNS(=O)(=O)c3ccc(F)cc3)c2)c(-c2cccc(O)c2)n1 | 51.4% (inactive) |
| COc1ccccc1CNCCCN1C(=O)c2ccc3c4c(ccc(c24)C1=O)C(=O)N(CCCNCCCCNCCCN)C3=O | 1.6% (active) |
| O=C(CCl)N(C1CCCCC1)C1CCCCC1 | 103% (inactive) |
